From the supplement of paper PMC4166925
± gives the standard deviation of the averaged measurements. In all, about 33,000 sequences were measured (“E-score (dimensionless, -0.5 to 0.5)”: median about -0.049, highest 2% from about 0.37 on). The full list was thinned out, with the highest values kept by preference.

System: T1, PmTbr T-box DNA-binding domain (GST fusion)
T1 sequence: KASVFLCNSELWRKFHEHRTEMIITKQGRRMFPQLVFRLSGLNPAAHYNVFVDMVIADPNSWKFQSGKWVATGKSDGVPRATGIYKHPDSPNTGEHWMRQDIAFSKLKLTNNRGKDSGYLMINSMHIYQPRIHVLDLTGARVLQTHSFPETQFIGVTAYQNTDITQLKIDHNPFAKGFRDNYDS
Assay: PBM E-score of 8-mer (E-score (dimensionless, -0.5 to 0.5)); Tbr is Tbrain of the sea star Patiria miniata (Pm) or the sea urchin Strongylocentrotus purpuratus (Sp); higher = stronger binding preference
Conditions: the construct has about 5 more residues each side
Method: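 Universal protein-binding microarray (Agilent AMADID 016060, 60-bp probes with a 35-bp variable region) incubated with 200 nM GST-fused Patiria miniata Tbr T-box DNA-binding domain (residues 272-466) in PBS pH 7.5. Scored for every ungapped 8-mer (given with its reverse complement) by the Universal PBM Analysis Suite as E-score (modified Wilcoxon-Mann-Whitney enrichment, range -0.5 to 0.5; >0.45 counts as bound) and Z-score of median probe intensity. Two replicate arrays (datasets 1 and 2).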
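Also: 200 nM protein in PBS on universal arrays averaged over duplicate arrays.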

Sequence | PBM E-score of 8-mer
GCGCACCA | -0.0144 ± 0.01
AAGTGAGG | 0.2407 ± 0.0011
AGCAGCGA | -0.0709 ± 0.041
CACCTTTA | 0.404 ± 0.013
AGCAACAA | 0.0934 ± 0.021
CCGCACCA | 0.187 ± 0.0087
CCTCGCAC | 0.42 ± 0.014
ATAGGCAC | -0.0213 ± 0.017
AAGGGGGG | -0.444 ± 0.023
CTTACACA | 0.277 ± 0.012
CATCCTCA | -0.0261 ± 0.11
GATGCGAA | 0.186 ± 0.038
CCACATCC | -0.102 ± 0.032
GTGCTAGA | 0.382 ± 0.0098
AACAAGCT | -0.168 ± 0.035
ATAGCACC | 0.416 ± 0.012
AAAGTGAA | -0.00138 ± 0.15
ACTTGTGA | 0.411 ± 0.0095
GTGATAGA | 0.297 ± 0.042
CGCACCAA | 0.251 ± 0.04
CAGTGTGA | 0.3958 ± 0.0034
CGAAAGTC | 0.0804 ± 0.023
ACACTTGA | 0.369 ± 0.029
CAATCTAC | -0.0883 ± 0.0018
ACCCTACG | 0.0529 ± 0.027
AGTGTTGA | 0.395 ± 0.022

Sequence | PBM E-score of 8-mer
GGTGCGAC | 0.462 ± 0.017
GAGTGACA | 0.373 ± 0.017
CAACACCA | 0.392 ± 0.015
CCCGACAA | 0.208 ± 0.044
CGACACGA | 0.183 ± 0.071
ACGGGCAA | -0.133 ± 0.057
AATGGCTG | -0.207 ± 0.038
TCACCTGA | 0.353 ± 0.019
AGAGGGTA | -0.108 ± 0.023
AAGGTTTC | 0.0322 ± 0.0076
ACACTTAT | 0.387 ± 0.0076
ATGTGCTG | 0.1768 ± 0.001
AGGTGACG | 0.4629 ± 0.0014
CGACGCAC | -0.0252 ± 0.048
CACCTCGA | 0.4483 ± 0.002
CACGCCAC | 0.222 ± 0.04
GGCAACAA | 0.05 ± 0.0035
ACACATTG | 0.39 ± 0.017
AGGGTGGC | 0.191 ± 0.011
ATACCTAC | -0.172 ± 0.0048
AGTGCGGA | 0.265 ± 0.0086
GCTTGTGA | 0.187 ± 0.0082
ATGTGCCG | 0.0963 ± 0.036
ACGTGTGA | 0.4818 ± 0.0022
CACACTGC | 0.168 ± 0.039
CCCACACC | 0.43 ± 0.019

Sequence | PBM E-score of 8-mer
CCTTCACA | 0.395 ± 0.014
AAGTGTTG | 0.437 ± 0.006
TAACAAGA | 0.0263 ± 0.085
TAGGTGCA | 0.22 ± 0.024
ACGTGATG | 0.137 ± 0.028
ATTAGAAC | -0.161 ± 0.0031
ACGCGCGC | 0.157 ± 0.033
ACAGGTTA | 0.252 ± 0.022
GAATTCCC | 0.0309 ± 0.029
TGTTTGAA | 0.112 ± 0.0038
CCCACACG | 0.0862 ± 0.0074
AAGTGTAT | 0.019 ± 0.037
AACACCCT | 0.433 ± 0.017
AGTGCTAG | 0.358 ± 0.0077
GACCTTTA | -0.207 ± 0.088
AATAGACT | -0.175 ± 0.072
GTCGTTCA | 0.19 ± 0.052
GGAAACCA | -0.1389 ± 0.00081
CCACCTTC | 0.31 ± 0.02
GACTTCTC | 0.148 ± 0.065
CTGCCAAA | 0.186 ± 0.061
AAAGACAA | -0.172 ± 0.069
CGGTGCTA | 0.321 ± 0.0088
ATGTCGCA | 0.254 ± 0.049
ACCACCTG | 0.262 ± 0.056
GCTGCGAC | 0.137 ± 0.0089

Sequence | PBM E-score of 8-mer
CTGACTCC | -0.143 ± 0.047
GCTAAGGA | -0.08306 ± 0.00035
GGCACCCA | 0.217 ± 0.018
CGTGTGAG | 0.363 ± 0.013
CACACACG | 0.181 ± 0.059
AACACGAG | 0.132 ± 0.0066
TGCGCGAA | 0.307 ± 0.017
AACGCCTA | 0.279 ± 0.034
AATGTCAC | 0.329 ± 0.034
GCGTGCTA | 0.261 ± 0.0046
AGCAACCT | -0.0154 ± 0.04
ATCGAACA | -0.0797 ± 0.051
CTCGCTAC | 0.0679 ± 0.05
CTCTCTGA | -0.253 ± 0.021
AAGTGCGG | 0.247 ± 0.0065
CTGTCGCA | 0.224 ± 0.064
TAGTGAAA | 0.144 ± 0.048
ACCGAATG | -0.119 ± 0.0097
ACTGACAT | 0.0983 ± 0.064
ACCTATTG | 0.129 ± 0.034
ACAATGTC | -0.048 ± 0.0089
ATCGCGCC | 0.368 ± 0.016
CATCAAGA | -0.245 ± 0.022
AGTAACAG | 0.037 ± 0.085
ACACCCCG | 0.397 ± 0.029
ACGTGTTC | 0.2198 ± 0.001

Sequence | PBM E-score of 8-mer
GCACCACA | 0.133 ± 0.047
AACATTTG | 0.0235 ± 0.04
AGCCCCAG | -0.138 ± 0.057
GAGTGTAC | -0.079 ± 0.061
CCCAAGGG | -0.052 ± 0.028
ATTGTTAC | 0.194 ± 0.057
GGGGTGAC | 0.3431 ± 0.0017
CATTACCA | -0.0668 ± 0.0072
ATTAGGGG | -0.208 ± 0.071
CGGCGTTA | 0.189 ± 0.00085
TCCCCAGA | -0.207 ± 0.12
ATGGACTG | -0.165 ± 0.016
ATACTTAA | -0.187 ± 0.096
AGTGTCAA | 0.447 ± 0.0063
CACATTTC | 0.3486 ± 0.0015
ACCAAAAA | -0.124 ± 0.021
CGGTGATA | 0.187 ± 0.0068
ATTCAGAG | -0.13 ± 0.0013
AGGGATAA | -0.203 ± 0.032
ACACTTAA | 0.362 ± 0.031
CTGTCGGA | 0.101 ± 0.044
CATAGATA | -0.161 ± 0.051
AAAGGTAC | -0.152 ± 0.021
ACGAACTG | 0.0451 ± 0.03
CCACCACG | -0.00839 ± 0.13
ATACCTAA | 0.0416 ± 0.058

Sequence | PBM E-score of 8-mer
AAGAGTGT | 0.289 ± 0.055
GCGCGAAC | 0.411 ± 0.017
GGAAGCAC | -0.23 ± 0.015
ATGTCCAG | -0.0643 ± 0.0044
ATAGGGGG | -0.0469 ± 0.086
ATTGTCGG | 0.0329 ± 0.01
CTCTAAGA | -0.271 ± 0.053
AAGGTGCA | 0.4 ± 0.011
CAGCGATA | 0.0152 ± 0.0054
CACCTCTC | 0.419 ± 0.023
ATAATGCC | -0.174 ± 0.081
GGATGTTA | -0.00674 ± 0.011
TTAGTGAA | -0.048 ± 0.037
CACCTAGA | 0.324 ± 0.028
AAGGGATT | -0.212 ± 0.11
AGTTAACA | 0.334 ± 0.013
CCCTTAAG | -0.00471 ± 0.02
GACATCGA | -0.0159 ± 0.0023
CGGCTGAG | -0.1 ± 0.073
CCCTGGGA | -0.131 ± 0.0026
AACCTTGC | 0.060455 ± 2.1e-05
AGCAACAC | 0.383 ± 0.0078
AGTTGACA | 0.407 ± 0.008
GTCTCTCA | 0.0943 ± 0.0041
GCAAGCCA | -0.221 ± 0.037
GCCACCCA | 0.0536 ± 0.024

Sequence | PBM E-score of 8-mer
CGTGAACA | 0.321 ± 0.021
AAAAGCGG | -0.261 ± 0.1
TGTCAACA | 0.378 ± 0.0046
GACTCGAC | 0.0517 ± 0.016
AACATGAT | -0.0409 ± 0.098
CCACCACC | 0.107 ± 0.044
GCGTGTGA | 0.373 ± 0.016
CCGGTTAC | -0.0412 ± 0.0065
CTGTTACA | 0.197 ± 0.0076
CGAGTGCG | 0.225 ± 0.033
AGTGCGAG | 0.405 ± 0.021
CTCGACAG | 0.244 ± 0.018
AGGTGAAA | 0.347 ± 0.022
GAAGGTGC | 0.439 ± 0.012
ACACGTCG | 0.391 ± 0.018
ATCAGAAG | -0.0178 ± 0.033
CGGTTAGA | -0.182 ± 0.026
ATGTGTTG | 0.398 ± 0.008
ATCCCAAG | -0.275 ± 0.07
AATGTGTC | 0.425 ± 0.0071
ACAACACA | 0.347 ± 0.033
